# FLuc modulator: firefly luciferase modulation, counter-screen for miR-21 project | P08659 | purified FLuc, Km substrates, luminescence inhibition | Potency, µM (doses to about 57.5 µM), without a hit: at the highest dose activity change, negative = inhibition, hits mostly inhibitors | 360,000 tested, 6.9% active;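 further: plate controls were vehicle for no effect and reference inhibitor for full effect; nearly all actives have a fitted effect of over 55% in size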
# Target sequence (P08659 whole entry, looked up): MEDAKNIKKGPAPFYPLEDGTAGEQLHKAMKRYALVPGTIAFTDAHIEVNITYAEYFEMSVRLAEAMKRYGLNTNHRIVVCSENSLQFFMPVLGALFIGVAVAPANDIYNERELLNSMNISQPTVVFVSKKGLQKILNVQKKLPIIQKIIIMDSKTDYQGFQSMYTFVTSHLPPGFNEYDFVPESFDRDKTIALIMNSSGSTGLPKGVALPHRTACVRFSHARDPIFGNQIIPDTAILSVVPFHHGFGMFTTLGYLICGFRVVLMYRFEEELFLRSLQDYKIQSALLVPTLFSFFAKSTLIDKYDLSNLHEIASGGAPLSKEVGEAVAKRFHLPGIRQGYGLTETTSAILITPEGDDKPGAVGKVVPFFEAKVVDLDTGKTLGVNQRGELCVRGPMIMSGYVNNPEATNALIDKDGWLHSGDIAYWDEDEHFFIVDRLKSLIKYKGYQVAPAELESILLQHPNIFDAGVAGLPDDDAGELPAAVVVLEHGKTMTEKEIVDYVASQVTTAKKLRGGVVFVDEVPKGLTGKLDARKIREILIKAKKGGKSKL
#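 Purified P. pyralis luciferase (10nM final) with 10uM D-luciferin and 10uM ATP (Km levels) in 50mM Tris acetate pH 7.5, 10mM Mg acetate, 0.01% Tween-20, 0.05% BSA; qHTS 6-point titration, ~60 µM downward; luminescence read.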
# Rab9 prom act: activates the Rab9 promoter. 320,000 tested, 2.8% active. Huh7 Rab9 promoter-luciferase reporter, luminescence, 24 h. Potency, µM (top dose mostly 9.22 µM), without a hit: top-dose activation, negative = inhibition, most hits filed as activators; further: % of control where 0% means no effect; nearly all actives have a fitted effect of over 60% in size
#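 Cells were plated at 1500 per well in reduced-serum medium with 10% FBS and left 2 h. Compound in DMSO was then added for 24 h at 37 °C. Reporter signal was read by luminescence after 10 min with luciferase detection reagent.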
# ELG1 genotox: genotoxicity induction in ELG1-luciferase HEK293T cells; HEK293T ELG1-luciferase reporter, luminescence, 16 h; AID 504466; Potency, µM (highest dose often 46 µM), for the others: at the top dose activity change, positive = activation, most hits filed as activators; 330,000 tested, 1.3% active; further: % of control where 0% means no effect; nearly all actives have a fitted effect of over 60% in size
#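 HEK293T cells expressing luciferase-tagged ELG1 were exposed to compound or DMSO vehicle for 16 hr at 37 °C and 5% CO2. Luciferase activity was then measured with ONE-Glo after 30 min at room temperature.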
# NPC1 promoter act: activators of NPC1 promoter; Huh7 NPC1 promoter luciferase reporter, 24 h; Potency, µM (top dose mostly 9.22 µM), for inactives: top-dose activation, hits mostly activators; 320,000 tested, 2.4% active; AID 485313; further: % of control where 0% means no effect; nearly all actives have a fitted effect of over 60% in size
#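 Huh7 cells stably carrying NPC1 promoter–luciferase, plated in Opti-MEM with 10% FBS for 2 h, were exposed to compound in DMSO for 24 h at 37 °C; luciferase reagent was added for 10 min and luminescence read.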
# ELG1 DNA repair: blocks ELG1-dependent DNA repair in HEK293T cells | HEK293T ELG1-luciferase reporter, luminescence, 16 h; DNA damage induced by 5-fluorouridine | Potency, µM (doses to about 46.1 µM), inactives show at the top dose activity change, negative = inhibition, usual class: inhibitors | AID 504467 | 330,000 tested, 2.3% active; further: on the % scale 0 is the no-effect control and ±100 the full control effect; nearly all actives have a fitted effect of over 55% in size
#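 Overnight (16 hr) co-exposure of 2,000 cells/well to 5-fluorouridine and compound at 37 °C preceded detection. Luciferase was quantified via ONE-Glo luminescence; loss of signal denotes inhibition.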
# SMN2 splice enh: enhancers of SMN2 splice variant expression. HEK293 SMN2-luciferase splicing reporter, luminescence, 30-36 h. Potency, µM (top dose mostly 46.1 µM), without a hit: top-dose activity change, positive = activation, hits mostly activators. 210,000 tested, 2.8% active; further: % of control where 0% means no effect; nearly all actives have a fitted effect of over 55% in size
#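 HEK293 cells carry an SMN2 minigene-luciferase reporter in which exon 7 inclusion puts luciferase in frame. Cells were seeded at 2000 cells/well, attached for 10-12 hours, then exposed to compounds for 30-36 hours at 37C before ONE-Glo luminescence.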
# * = called active by the depositor; u = inconclusive; x = no result shown; [ ] = remark or other dose. The list is not random: actives were taken first. Their share in the collection is about 9.2%. The call rests on the fitted dose curve; in most records, active means well fitted curve in the direction sought with a large enough effect; inconclusive means small, poorly fitted or top-dose-only effect, or another doubt; inactive means no such curve, though single readings can be large; an effect the other way counts as inactive or inconclusive. Potency means the concentration at half of the fitted maximal effect.
SMILES,FLuc modulator,Rab9 prom act,ELG1 genotox,NPC1 promoter act,ELG1 DNA repair,SMN2 splice enh
CC(=O)NC1=C(NC2CCS(=O)(=O)C2)C(=O)c2ccccc2C1=O (centres undefined),1.7%,-0.3%,-8.4%,3.6%,u,x
CCN(C(=O)Cn1cc(S(=O)(=O)Cc2ccccc2Cl)c2ccccc21)c1ccccc1,-2.2%,x,x,x,x,x
CCOC(=O)c1cc(C(=O)Nc2ccccc2F)nn1C,8.49µM*,2µM*,4.47µM*,2.24µM*,u,12.6µM*
CCOc1ccc(Br)cc1S(=O)(=O)Nc1ccc(NC(=O)c2ccccc2F)cc1,-23.4%,1.8%,-2.4%,-0.7%,-12.7%,25.1%
S=C(Nc1ccc2nsnc2c1)NC1CCCCC1,21.3µM*,19.5%,-1.7%,19.5%,u,u
O=C(Nc1cc(C(F)(F)F)ccc1N1CCOCC1)c1ccc(Br)o1,5.3%,x,x,x,x,-20.7%
COc1ccc(OC)c(NC(=O)c2ccc3c(c2)c(C)c(C)n3Cc2ccc(F)cc2)c1,-9.0%,x,x,x,x,x
C/C(=N\NC(=O)c1cccc(N/N=C(\C)c2ccco2)c1)c1ccco1,13.5µM*,u,12.1%,16.3%,u,-3.8%
O=C(CNc1ccccc1Cl)c1ccc(Br)cc1,16.9µM*,0.6%,-12.7%,0.2%,-0.7%,x
CN(C)c1ccc(/C=N/NC(=O)c2cccc(C(=O)N/N=C/c3ccc(N(C)C)cc3)n2)cc1,u,-4.6%,5.3%,1.7%,16.4%,2.2%
O=c1c2cnn(-c3ccc(F)cc3)c2ncn1Cc1cccc(Cl)c1,0.8%,x,x,x,x,9.0%
Cc1ccccc1NC(=O)Cn1c(=O)n(CCC(=O)N2CCc3ccccc3C2)c(=O)c2ccccc21,-8.4%,x,x,x,x,-0.9%
CC(C)(C)OC(=O)N1CCC(c2c(C(=O)N3CCN(C(=O)c4ccco4)CC3)cnn2-c2cccc(Cl)c2)CC1,-1.1%,-0.2%,-2.6%,-2.4%,-0.7%,x
COc1c(OC(C)=O)ccc(/C=N\NC(=O)c2ccc(Br)cc2)c1[N+](=O)[O-],2.3%,-2.1%,-3.6%,-3.0%,u,x
COc1cccc(C(=O)COc2ccc3c(C)c(Cc4ccccc4)c(=O)oc3c2)c1,-0.5%,-10.6%,-1.9%,-3.4%,-27.0%,-58.7%
CCC(Oc1ccc(F)cc1)C(=O)Nc1c(C(=O)c2ccc(C)cc2)oc2ccccc12 (centres undefined),2.6%,x,x,x,x,5.0%
Cc1ccc(OCC(=O)N/N=C\c2cccs2)c([N+](=O)[O-])c1,12µM*,19.3%,8.7%,13.8%,u,1.7%
Cc1ccc(Cn2c(=O)n(-c3ccc(C)c(C)c3)c(=O)c3c(C)c(C)sc32)cc1,2.5%,x,x,x,x,1.0%
Cc1cc(C(=O)N/N=C/c2ccc[nH]2)no1,-19.4%,10.5%,1.2%,2.3%,u,14.6%
COc1cccc(N2CCN(C(=O)CCCCCNc3nc(=S)[nH]c4ccccc34)CC2)c1,-9.8%,-16.1%,-14.6%,0.2%,18.3µM*,-48.8%
CCOc1ccc(NC(=O)c2sc3nc4c(cc3c2N)CCCCCC4)cc1,5.5%,x,x,x,x,7.3%
CCOc1ccc(C(=O)N2CCc3ccccc32)cc1,15.1µM*,0.891µM*,u,3.55µM*,u,x
Oc1ccc(-c2nnc(SCc3ccccc3)o2)cc1,26.9µM*,8.9%,u,u,u,x
CCc1nc2ccccc2n1CCCCOc1ccccc1C,u,x,x,x,x,-27.6%
COc1cc(/C=C2/SC(=S)N(C)C2=O)ccc1OC(=O)c1ccco1,-15.3%,-11.2%,10.3%,12.5%,u,13.0%
SMILES,FLuc modulator,Rab9 prom act,ELG1 genotox,NPC1 promoter act,ELG1 DNA repair,SMN2 splice enh
COc1ccc(-c2nn(-c3ccccc3)cc2/C=N/Nc2cccc(C(=O)O)c2)cc1,10.7µM*,u,u,u,u,25.3%
COc1ccc(-c2cnnc(N/N=C/c3ccc(O)c(OC)c3)n2)cc1,1.2µM*,-3.7%,7.3%,-19.1%,20.6µM*,12.6µM*
CCCCNC(=O)c1cc(-c2ccc(OC)cc2)on1,8.49µM*,3.16µM*,8.2µM*,3.98µM*,u,14.1µM*
CC(C)n1cc(/C=N/Nc2ccc(C(=O)O)cc2)c2ccccc21,6.01µM*,5.6%,u,12.2%,u,x
OCCN(CCO)c1nc(N2CCCCC2)c2nc(N(CCO)CCO)nc(N3CCCCC3)c2n1,-0.5%,-8.9%[46.1 µM],-7.9%,6.0%[46.1 µM],0.461µM*,-43.1%
CC(C)CN(C1CCS(=O)(=O)C1)S(=O)(=O)c1ccc(C(C)C)cc1 (centres undefined),0.6%,0.6%,0.2%,-3.1%,8.8%,x
CC(C)(C)NC(=O)c1ccc(C(=O)NC(C)(C)C)cc1,0.6%,-13.7%,1.2%,3.4%,-5.6%,x
Cc1cc(C)n2cc(-c3ccc(Cl)cc3)c(C(=O)O)c2n1,u,2.51µM*,16.4µM*,2.82µM*,u,12.6µM*
CCOC(=O)c1[nH]c2ccccc2c1NC(=O)c1ccccc1F,-6.8%,x,x,x,x,-2.7%
Cc1ccc(Cl)c(N/C=C/C(=O)c2ccccc2)c1,1.07µM*,u,9.2µM*,u,u,x
COc1ccc(NC(=O)CN(C)C(=O)c2cn(-c3ccccc3)nc2-c2ccc(F)cc2)cc1,21.3µM*,1.4%,-3.6%,-1.1%,u,x
CCCCNc1nc2c(c(=O)n(Cc3ccccc3)c(=O)n2C)n1C,0.7%,5.9%,-5.0%,1.1%,u,14.5%
N#CC1=C(N)NC(SCc2ccccc2)=C(C#N)C12CCCCC2,-2.5%,6.9%,-6.4%,-1.9%,u,-22.6%
O=C1Nc2ccccc2Oc2cc([N+](=O)[O-])ccc21,1.1%,2.2%,-0.9%,7.6%,u,5.6%
CCCOC(=O)c1ccc(NC(=O)C2CC(=O)N(c3ccc(C)cc3)C2)cc1 (centres undefined),-3.1%,x,x,x,x,x
NC(=O)c1cccc2c3c([nH]c12)CCCC3,23.9µM*,-4.5%,8.2%,13.6%,u,-4.1%

# From PubChem
